NTMT1 inhibitor – inhibitors of human N-terminal methyltransferase NTMT1; Q9BV86; NTMT1 MTase-Glo SAH luminescence, purified enzyme; Potency, µM (titrated, usually from 114 µM), for the others: at the top dose activity change, negative = inhibition, most hits filed as inhibitors; 2.5% of 59,000 active; AID 1645870;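 also: potency is read from the fitted curve at half-maximal effect; plate controls were DMSO vehicle for no effect and no enzyme for full effect; nearly all actives have a fitted effect of over 65% in size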
DRV1 agonist – activates human resolvin D1 receptor GPR32 | activation, % at 76.9 µM | AID 1346428 | CHO-K1 GPR32 beta-arrestin PathHunter luminescence, 90 min; zero percent set by DMSO-only wells | 2.5% of 48,000 active;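 active = activation of at least 60% and not above a set upper limit, about 1 call in 100 departs from these limits; inconclusive = activation of 40% to 60%, or above that upper limit; inactive = activation under 40%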; also: 0% is about no effect
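Using DMSO wells as EC0, agonist-induced signal was taken as chemiluminescence from beta-Gal reconstituted upon beta-arrestin recruitment to GPR32 in CHO-K1 cells after 90 min compound treatment.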
p53null 39C kill – kills p53 null cells at the nonpermissive temperature; 0.97% of 55,000 active; H1299 p53-null (neo) cells, 39C, ATPlite viability, 24 h; AID 904; Potency, µM (series often up to 46.1 µM), for the others: at the top dose activity, negative = cell killing, usual class: cytotoxic;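 also: potency is read from the fitted curve at half-maximal effect; 0% = DMSO only and -100% = full killing by 100 µM tamoxifen; nearly all actives have a fitted effect of over 50% in size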
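Concentration-response (up to 46 uM) was run for 24 h at the nonpermissive 39C on H1299-p53A138V or H1299-neo cells. ATP content was measured with ATPlite luminescence. AC50 values were Hill-modeled after normalizing between DMSO and 100 uM tamoxifen killing.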
GALC G270D up – galactocerebrosidase G270D activity enhancement, cell-based | AID 1159614 | 0.1% of 45,000 active | 145M-Twi-hGALC-G270D cells (Twitcher mouse brain line with human GALC G270D), HMU-beta-Gal fluorescence, 48 h | Potency, µM (highest dose often 57.5 µM), hits mostly activators | P54803; also: potency is read from the fitted curve at half-maximal effect; 0% is about no effect; nearly all actives have a fitted effect of over 65% in size
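Fluorescence readout: HMU-β-gal cleavage by mutant GALC (0.1 mM final, citrate/phosphate pH 5.2 with 1 mg/mL taurocholate), stopped with carbonate/bicarbonate plus Triton X-100. Cells: murine Twitcher 145M-Twi expressing human G270D GALC; qHTS for activators.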
p53null 32C tox – selectivity test: cytotoxicity in p53 null cells, permissive temperature; AID 903; H1299-neo p53 null cells, ATP luminescence, 24 h, 32C; Potency, µM (highest dose often 46.1 µM), without a hit: at the highest dose activity change, negative = cytotoxicity, usual class: cytotoxic; 0.62% of 55,000 active;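 also: potency is read from the fitted curve at half-maximal effect; 0% = DMSO only and -100% = full killing by 100 µM tamoxifen; nearly all actives have a fitted effect of over 55% in size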
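ATP-content luminescence in p53-null H1299-neo cells after 24 h compound exposure (up to 46 uM) at 32C permissive temperature; 0% and 100% killing set by DMSO and 100 uM tamoxifen; Hill-equation AC50.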
OvCa metastasis – blocks SKOV3ip1 adhesion and invasion in omental model | Potency, µM (doses to about 45.8 µM), inactives show top-dose activity change, negative = inhibition, hits mostly inhibitors | 0.1% of 46,000 active | SKOV3ip1-GFP adhesion/invasion on 3D omental model, fluorescence;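 also: potency is read from the fitted curve at half-maximal effect; plate controls were DMSO wells for no effect and tomatine positive control wells for full effect; nearly all actives have a fitted effect of over 65% in size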
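A 3D layer of primary human omental fibroblasts, mesothelial cells, fibronectin and collagen I, grown 48 hr, received SKOV3ip1-GFP cells in serum-free medium plus compounds at 0.36-46 umol/L. After 2 hr RT and 16 hr 37 C, fixed adherent GFP cells were counted; normalized to DMSO and tomatine.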
DYRK1A inh-1 – inhibitors of human DYRK1A kinase. recombinant DYRK1A, Kinase-Glo ATP depletion luminescence. AID 2705. shares compounds with NTMT1 inhibitor. 80% of 100 active. Potency, µM (titrated, usually from 76.9 µM), for the others: top-dose activity change, negative = inhibition, hits mostly inhibitors
CLK4 inh-1 – CLK4 kinase inhibition, SAR round 2. shares compounds with NTMT1 inhibitor. recombinant Clk4, Kinase-Glo ATP luminescence, 4.5 h. Potency, µM (top dose mostly 76.9 µM), without a hit: at the highest dose activity, negative = inhibition, most hits filed as inhibitors. 90% of 90 active. AID 493204
CLK4 inh-2 – blocks human CLK4 kinase in radiometric assay; 100% of 65 active; Potency, µM, actives largely listed as inhibitors; AID 504421; Reaction Biology kinase assay, 10 uM ATP; shares compounds with NTMT1 inhibitor; calls by dose curve
DYRK1A inh-2 – inhibitors of human DYRK1A kinase; shares compounds with NTMT1 inhibitor; Reaction Biology kinase assay, 10 uM ATP; Potency, µM, usual class: inhibitors; 90% of 65 active;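 active = compounds that showed inhibition of Dyrk1a and received a fitted potency; inactive = compounds that showed no inhibition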
CLK2 RBC – inhibitors of human CLK2 kinase; shares compounds with NTMT1 inhibitor; Reaction Biology kinase assay, 10 uM ATP; Potency, µM, usual class: inhibitors; 90% of 65 active; AID 504427;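 active = compound that inhibits Clk2 kinase in the dose series, with an IC50 potency reported; inactive = no inhibition seen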
CLK3 RBC – CLK3 kinase inhibition. shares compounds with NTMT1 inhibitor. recombinant CLK3 kinase assay, 10 uM ATP. Potency, µM, hits mostly inhibitors. 40% of 65 active. AID 504428;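 active = compounds that inhibited Clk3 enough in the ten-dose series to give a half-maximal potency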
Target sequence (P49761 whole entry, looked up): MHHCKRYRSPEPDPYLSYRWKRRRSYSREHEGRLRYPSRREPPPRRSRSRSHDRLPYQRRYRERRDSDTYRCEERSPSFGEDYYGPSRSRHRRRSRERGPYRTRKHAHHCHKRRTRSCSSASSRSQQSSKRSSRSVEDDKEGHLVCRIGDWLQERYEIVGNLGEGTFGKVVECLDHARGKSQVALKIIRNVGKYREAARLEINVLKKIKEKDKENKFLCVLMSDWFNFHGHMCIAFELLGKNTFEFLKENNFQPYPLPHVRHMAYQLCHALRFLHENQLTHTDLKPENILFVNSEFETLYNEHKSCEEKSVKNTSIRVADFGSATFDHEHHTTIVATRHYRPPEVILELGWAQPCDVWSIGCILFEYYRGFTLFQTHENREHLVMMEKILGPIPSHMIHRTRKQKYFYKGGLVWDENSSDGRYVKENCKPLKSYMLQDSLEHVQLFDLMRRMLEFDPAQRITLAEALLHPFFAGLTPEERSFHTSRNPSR
DYRK1B RBC – inhibitors of human Dyrk1b kinase | AID 504429 | Potency, µM, usual class: inhibitors | shares compounds with NTMT1 inhibitor | Recombinant Dyrk1b kinase assay, 10 uM ATP | 80% of 65 active;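 active = compounds whose dose response shows an inhibitor phenotype against the kinase Dyrk1b; inactive = compounds showing no inhibitor phenotype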
CLK1 RBC – inhibitors of human CLK1 kinase; shares compounds with NTMT1 inhibitor; recombinant Clk1 kinase assay, 10 uM ATP; Potency, µM, actives largely listed as inhibitors; 90% of 65 active; AID 504430;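 active = compounds that block the splicing kinase Clk1 enough to give a fitted half-inhibition concentration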
NNMT inh – blocks human NNMT methyltransferase. shares compounds with NTMT1 inhibitor. NNMT MTase-Glo luminescence, SAH detection. Potency, µM (titrated, usually from 57.1 µM), for inactives: at the top dose activity, negative = inhibition, hits mostly inhibitors. 10% of 120 active. AID 1645878
Target sequence (P40261 whole entry, looked up): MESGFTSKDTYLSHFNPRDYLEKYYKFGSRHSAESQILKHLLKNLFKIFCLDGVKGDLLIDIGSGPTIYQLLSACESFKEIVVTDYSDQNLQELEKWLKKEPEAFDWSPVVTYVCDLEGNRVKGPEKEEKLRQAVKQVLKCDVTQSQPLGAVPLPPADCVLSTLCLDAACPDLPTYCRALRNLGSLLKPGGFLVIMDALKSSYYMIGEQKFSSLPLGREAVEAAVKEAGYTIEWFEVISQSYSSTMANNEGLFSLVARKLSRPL
The depositor's hits bear a star; i = inactive; ? = inconclusive; . = not tested or not shown; [ ] = dose if it differs, or a comment. A selection: hits, their analogues and other compounds. The true share with any hit is near 4%. Unless noted, calls follow the shape of the dose curve; as a rule, active = well fitted curve in the direction sought with a large enough effect; inconclusive = small, poorly fitted or top-dose-only effect, or another doubt; inactive = no such curve, though single readings can be large; an effect the other way counts as inactive or inconclusive.

SMILES	NTMT1 inhibitor	DRV1 agonist	p53null 39C kill	GALC G270D up	p53null 32C tox	OvCa metastasis	DYRK1A inh-1	others
C=C1CC2(C(=O)O)CC1CCC2C1(C)CCCC2(C)C(=O)OC(O)C21 (stereo unspecified)	16.3%[29.8 µM]	.	.	.	.	.	.
CCNC(=O)c1ccc(-c2ccc3ncnc(NCc4ccc(C)o4)c3c2)o1	?	.	.	.	.	.	.	CLK4 inh-1=0.519µM*;CLK4 inh-2=1.36*;DYRK1A inh-2=6.3µM*;CLK2 RBC=4.16µM*;CLK3 RBC=i;DYRK1B RBC=6.74µM*;CLK1 RBC=5.42µM*
CCOC(=O)c1ccc(-c2ccc3ncnc(NCc4ccc(C)o4)c3c2)o1	?	.	.	.	.	.	5.82µM*
FC1(F)Oc2ccc(-c3ccc4ncnc(NCc5cccs5)c4c3)cc2O1	6.4%	.	.	.	.	.	?
O=C(Nc1ccc(S(=O)(=O)C(F)(F)F)cc1)C1=CCN(c2ncccc2C(F)(F)F)CC1	8.8%[57.5 µM]	.	.	.	.	.	.	NNMT inh=-12.4%
O=C(O)c1cccc(-c2noc(-c3ccccc3C(F)(F)F)n2)c1	-2.6%	.	.	.	.	.	.
O=C(Nc1ccc(OC(F)(F)Cl)cc1)c1cnc(N2CC[C@@H](O)C2)c(-c2ccn[nH]2)c1	-5.2%	.	.	.	.	.	.
CCN(CC)CCOc1ccc(C(=C(Cl)c2ccccc2)c2ccccc2)cc1	-24.6%[57.5 µM]	.	.	.	.	3.7%	.
CCN(Cc1sccc1C)c1ncnc2ccc(-c3ccc4c(c3)OCO4)cc12	?	.	.	.	.	.	1.16µM*
Cn1sc(=O)n(Cc2ccccc2)c1=O	7.94µM*	.	.	.	.	.	.	NNMT inh=1.58µM*
c1coc(-c2ccc3ncnc(NCc4cccs4)c3c2)c1	-13.9%	.	.	.	.	.	6.54µM*
CCOC(=O)c1ccc(-c2ccc3ncnc(NCc4cccs4)c3c2)o1	.	.	.	.	.	.	1.46µM*	CLK4 inh-2=0.088*;DYRK1A inh-2=1.44µM*;CLK2 RBC=8.51µM*;CLK3 RBC=i;DYRK1B RBC=4.27µM*;CLK1 RBC=0.798µM*
O=C1Nc2ccccc2C(O)(c2ccccc2)C1O (stereo unspecified)	6.7%[57.5 µM]	.	.	.	.	.	.
O=C(c1ccccc1)c1ccccc1NC(=O)c1ccccc1C(=O)O	6.7%	-6.9	-21.7%	i	0.7%	i	.
CC(=O)c1ccc(-c2ccc3ncnc(NCc4ccc(C)o4)c3c2)o1	?	.	.	.	.	.	.	CLK4 inh-1=0.292µM*;CLK4 inh-2=0.564*;DYRK1A inh-2=5.83µM*;CLK2 RBC=6.85µM*;CLK3 RBC=i;DYRK1B RBC=10.2µM*;CLK1 RBC=6.98µM*
CCN(Cc1cccs1)c1ncnc2ccc(-c3ccc4c(c3)OCO4)cc12	?	.	.	.	.	.	0.164µM*	CLK4 inh-2=0.014*;DYRK1A inh-2=0.038µM*;CLK2 RBC=0.447µM*;CLK3 RBC=6.17µM*;DYRK1B RBC=0.231µM*;CLK1 RBC=0.014µM*
COc1ccc(N2C(=O)N(c3c(C)cccc3Cl)Cc3cnc(Nc4ccc(C5CCN(C)CC5)cc4OC)nc32)nc1	-1.9%	.	.	.	.	.	.
OCc1ccc(-c2ccc3ncnc(N4CCOCC4)c3c2)o1	-14.1%	.	.	.	.	.	.	CLK4 inh-1=0.519µM*;CLK4 inh-2=1.15*;DYRK1A inh-2=14.7µM*;CLK2 RBC=14.2µM*;CLK3 RBC=i;DYRK1B RBC=15µM*;CLK1 RBC=5.35µM*
C/C(=N\N=C(N)N)c1cc(NC(=O)CCCCCCCCC(=O)Nc2cc(/C(C)=N/N=C(N)N)cc(/C(C)=N/N=C(N)N)c2)cc(/C(C)=N/N=C(N)N)c1	5.62µM*	.	.	.	.	.	.	NNMT inh=?
CCOC(=O)N1c2ccc(C(F)(F)F)cc2C(N(Cc2cc(C(F)(F)F)cc(C(F)(F)F)c2)C(=O)OC)CC1CC (stereo unspecified)	2.4%[57.5 µM]	.	.	.	.	.	.
Cc1csc(CNc2ncnc3ccc(-c4ccc(C(C)O)o4)cc23)n1 (stereo unspecified)	?	.	.	.	.	.	.	CLK4 inh-1=1.04µM*
Cc1nc(C#Cc2ccnc(Cl)c2)c(C)n1-c1ccc(OC(F)(F)F)cc1	?	.	.	.	.	.	.	NNMT inh=-16.5%
